Source: PubChem BioAssay
The sample as a whole holds a higher share of hits than the screen did.
Pf Dd2 inh – qHTS Primary assay for Inhibitors of Plasmodium falciparum Dd2 growth in vitro. P. falciparum Dd2 growth, SYBR Green, 72 h. Potency, µM (top dose mostly 28.9 µM), actives largely listed as inhibitors. actives 4.3% (n = 120,000); active means well fitted inhibition curve with a large enough effect; further: nearly all actives have a fitted effect of over 65% in size
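Infected erythrocytes (Dd2, 0.3% parasitemia, 2.5% hematocrit final) are added to compound in RPMI-1640/Albumax II medium, grown 72 h at 37C in low oxygen, then lysed with saponin/Triton-X containing SYBR Green and read by fluorescence.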
Large screens that a line does not name were inactive.

CNC(=O)[C@@H]1C[C@H](Oc2ccccc2)CN1C(=O)CCOC	none
Cc1noc(C)c1Cc1c(C(=O)N2CCC(C3CCNC3)CC2)noc1C (stereo not drawn)	none
CCOc1ccccc1C1NC(=O)N(CC(=O)Nc2cccc(C(C)C)c2)C2=C1C(=O)OC2 (stereo not drawn)	none
COC(=O)C[C@@H]1CCN(C(=O)COc2ccccc2)C[C@@H]1CC1=NCCc2cc(OC)c(OC)cc21	none
C#C[C@H]1CN2CC[C@H]1C[C@@H]2CNS(=O)(=O)c1ccc(Cl)cc1	Pf Dd2 inh 5µM
CC(O)c1cc2n(n1)CCCN(CCn1cc[nH]c1=O)C2 (stereo not drawn)	none
COC(=O)c1ccc(Nc2nnc(-c3ccc(C)c(S(=O)(=O)N4CCN(C)CC4)c3)c3ccccc23)cc1	Pf Dd2 inh 1.6µM
Cc1ccc(C(=O)NC2CCCN(c3cc(-c4ccc(Cl)cc4)[nH]n3)C2)cn1 (stereo not drawn)	none
O=C1[C@@H]2C[C@@H](CN2Cc2ccc(C(F)(F)F)cc2)Oc2ccccc2N1Cc1cccnc1	none
Cc1cc(=O)n(CC(=O)N2CCCC(C)(c3ccccc3)C2)nc1C (stereo not drawn)	none
O=C(CC1CCN(C(=O)c2ccc(F)cc2)C1)NC1CC1 (stereo not drawn)	none
C[C@@]1(O)CCN(Cc2cccc(F)c2)C[C@H]1N1CCCC1	none
CC(=O)c1cccc(N2C(=O)[C@@H]3C[C@@H](NC(=O)c4ccncc4)CCN3C2=O)c1	none
Cc1cc2c(cc1C(=O)N1C[C@@H](CN(C)CCO)[C@@H](CO)C1)OCCO2	none
COc1ccc(-c2cn3c(n2)sc2cc(C(=O)N4CCCCC4)ccc23)cc1	none
Cc1cccc(OCC2(CNC(=O)c3ccc(F)cc3)C[C@@H](O)[C@@H](O)C2)n1 (stereo partly drawn)	none
CC(C)N[C@@H]1CC[C@@H]1NC(=O)c1ccccc1OC(F)(F)C(F)F	Pf Dd2 inh 7.9µM
O=C(CC1CCCC1)N1[C@H]2CC[C@@H]1c1cnc(-c3ccccc3)nc1C2	Pf Dd2 inh 13µM
Clc1ccccc1CNc1nc2ccccc2c2nc(-c3ccccc3)nn12	none
CC(=O)N1C[C@@H](NC(=O)Nc2ccc(F)cc2F)C[C@H]1C(=O)N[C@H](Cc1c[nH]c2ccccc12)C(N)=O	none
COC(=O)c1ccc(-c2nc(-c3ccc(OC)c(OC)c3)no2)cc1	none
O=C(C1CCCCC1)N1CCC2(CN[S+](=O)([O-])c3cnccc3O2)C1 (stereo not drawn)	none
Cc1cccc(Nc2ncc(NC(=O)c3cccc(F)c3)c(Nc3cccc(C)c3)n2)c1	Pf Dd2 inh 2.2µM
COCC1(CNCc2cn(C)c3ccccc23)C[C@@H](O)[C@@H](O)C1 (stereo partly drawn)	none
COc1ccc(C2Cn3nnc(C(=O)N4CCC(C(=O)NCc5ccc(F)cc5)CC4)c3CO2)cc1 (stereo not drawn)	none
COC(=O)[C@H](NC(=O)[C@@H]1[C@@H](NC(=O)Nc2cccc(OC)c2)CCN1C(=O)CSC)C(C)C	none
CN1CCN(Cc2ccc(Nc3cnc4ccc(-c5ccccc5)nn34)cc2)CC1	Pf Dd2 inh 2.2µM
CCc1cccc2c(C(CC(=O)NCCOC)c3ccc(OC)c(OC)c3)c[nH]c12 (stereo not drawn)	none
COc1ccc(-c2cc(N3CCC(NC(=O)c4ccccc4Br)C3)n[nH]2)cc1 (stereo not drawn)	none
CCNC(=O)N1C[C@@H]2OCC(=O)N(CC3CC3)[C@@H]2C1	none
NS(=O)(=O)c1ccsc1C(=O)N1CCCC2(CCNCC2)CC1	none
O=C(NC1CC1)c1cc(C2CC2)nc2onc(C3CCCN3)c12 (stereo not drawn)	none
COc1cc2c(cc1OC)C(COc1ccc(C(C)C)cc1)N(C(=O)COc1ccccc1)CC2 (stereo not drawn)	Pf Dd2 inh 11µM
O=C(Nc1ccnn1C1CCN(Cc2nccs2)CC1)c1ccc2c(c1)OCO2	none
CCCN1C(=O)c2[nH]nc(-c3ccccc3O)c2C1c1cccc(OCc2ccccc2)c1 (stereo not drawn)	Pf Dd2 inh 4.5µM
O=C([C@@H]1C[C@H](F)CN1C(=O)c1ccccc1)N1CCOCC1	none
CN(Cc1ccccc1)Cc1cn(C[C@H]2CC3CCN2C[C@@H]3C(=O)NCc2ccccc2)nn1 (stereo partly drawn)	none
c1ccc(-c2ccc3ncc(Nc4ncccn4)n3n2)cc1	none
O=C(C1CCCC1)N1CC2(CCCCN2C2COC2)Cc2ccccc21 (stereo not drawn)	none
CCC(CC)c1cc([C@H]2CN3CC[C@H]2C[C@@H]3CNC2CCN(C)CC2)nc(-c2ccncc2)n1	Pf Dd2 inh 1.41µM
c1ccc(Nc2cc3c(cn2)CN(Cc2cccs2)CCN3)cc1	Pf Dd2 inh 7.9µM
COCc1cc(C[C@@H]2C[C@H](NC(=O)c3ccnc(Cl)c3)C2(C)C)no1	none
COc1ccccc1C(=O)N1[C@H]2CC[C@@H]1c1cnc(-c3ccccc3)nc1C2	none
CN1CC(=O)N(C2CCCNC2)Cc2c1ncnc2N1CCCN(Cc2ccccc2)CC1 (stereo not drawn)	none
CC[C@H]1CN2CC[C@H]1C[C@@H]2CNS(=O)(=O)c1cccs1	none
CC(C)(C)c1cccc(CN2CCC3(CCNCC3)C2)c1O	Pf Dd2 inh 10µM
COc1ccc(CNC(=O)CC[C@H]2CNC(=O)[C@@H]3[C@@H](CCN3Cc3ccc(F)cc3)N2C)cc1	none
CN1C(=O)C2(CCN(C(=O)CCCS(N)(=O)=O)CC2)c2ccccc21	none
O=C1CCN(C(=O)Nc2ccccc2F)CCCC(C(=O)NCc2ccncc2)CCN1 (stereo not drawn)	none
C1CC(C2CCN(C3CCOCC3)CC2)CN1 (stereo not drawn)	none
COC(=O)c1ccccc1NC(=O)c1cc(CN2CCCC2)on1	none
O=C(Cn1nc(-c2ccc(Cl)cc2)c2ccccc2c1=O)Nc1cccc(C(F)(F)F)c1	none
Cc1cc2c(-c3cccnc3)nc(-c3c(C)noc3C)cc2[nH]1	none
COc1cccc(C(=O)N2CCC3(CC2)NC(=O)N(Cc2ccccc2)C3=O)c1OC	Pf Dd2 inh 8.9µM
CCc1cc(=O)n(CC(=O)N2CCN(c3ccc(F)cc3)CC2)c(N2CCOCC2)n1	none
COCCN1C(=O)[C@H]2CN(Cc3cccc(F)c3)C[C@H]2C1=O	none
CCc1cc(=O)n(CC(=O)Nc2ccccc2C)c(-c2ccccc2)n1	Pf Dd2 inh 10µM
O=C(c1ccc(OC2CCN(C(=O)C3CCCC3)CC2)nc1)N1CCOCC1	none
COc1ccc(OC)c(CN2CCNc3cnc(Nc4cccnc4)cc3C2)c1	none
COc1ccccc1CCC(=O)Nc1cccn2nc(C(C)C)nc12	Pf Dd2 inh 10µM
COc1ccc2cc3cc(C(=O)NCc4ccccc4OC)oc3nc2c1	none
Cc1noc([C@@H]2CN(C(=O)COc3ccc(Cl)cc3)C[C@H]2CO)n1	none
COCCCNC(=O)C1CCN(c2nn3cc(-c4ccc(F)cc4)nc3s2)CC1	none
O=C(NC1CCN(c2ccc(F)cc2)C1=O)c1ccc(F)cc1Cl (stereo not drawn)	none
Cc1ccc(C)c(NS(=O)(=O)c2ccc3c4c(cccc24)C(=O)N3)c1	none
Cc1nc(-c2ccco2)cc([C@H]2CN3CC[C@H]2C[C@@H]3CNS(C)(=O)=O)n1	none
O=C(N[C@H]1CO[C@H]2[C@@H]1OC[C@@H]2n1nnnc1Oc1cccc(N2CCOCC2)c1)N1CCOCC1	none
